Screens deposited in PubChem by National Center for Advancing Translational Sciences (NCATS).
Sm TGR block – qHTS Assay for the Inhibitors of Schistosoma Mansoni Peroxiredoxins. purified TGR, DTNB reduction, TNB absorbance 405 nm. Potency, µM (top dose mostly 114 µM), usual class: inhibitors. 360,000 compounds, 3% hits. AID 485364, 2010; further: nearly all actives have a fitted effect of over 60% in size
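TGR 20 nM + NADPH 100 uM (dispensed conc.), cpd preinc 15 min RT; start with NADPH (500 uM addition) then DTNB (15 mM addition). Kinetic TNB absorbance, 405 nm filter. Four-parameter Hill fit across titration.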
RE007 growth inh – qHTS Assay for Inhibitors of the HIV-1 protein Vpr; S. pombe RE007 Vpr strain, BacTiter-Glo ATP luminescence, 24 h; Potency, µM (doses to about 92.2 µM), hits mostly inhibitors; 360,000 compounds, 0.21% hits; AID 651644, 2012; active means well fitted falling curve with a large enough effect; inconclusive means small, poorly fitted or top-dose-only effect; inactive means no such curve, though single readings can be large or run the other way; further: nearly all actives have a fitted effect of over 50% in size
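Fission yeast RE007 carrying one integrated HIV-1 vpr copy, seeded at OD 0.01 in PMG+AL medium with 23 nL pinned compound. Grown 24 h at 30 degrees; viability read by BacTiter-Glo luminescence after 5 min.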
Tb PYK inh – qHTS of Trypanosoma Brucei Inhibitors; pyruvate kinase (Trypanosoma brucei), Q57TT1; TbPYK enzyme, Kinase-Glo Plus ATP luminescence, 45 min; Potency, µM (series often up to 76.8 µM), most hits filed as inhibitors; 410,000 compounds, 0.12% hits; AID 624173, 2012; further: nearly all actives have a fitted effect of over 50% in size
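Readout: single end-point luminescence (Kinase-Glo Plus, 10 min). Reaction conditions were TbPYK/substrate plus 130 uM ADP, 45 min at RT, pH 7.2 TEA buffer. No-enzyme wells served as controls, and data were normalized before concentration-response fitting.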
FMDV antiviral – High Throughput Screening for Foot and Mouth Disease Virus Antivirals. Potency, µM (doses to about 57.9 µM), most hits filed as inhibitors. 410,000 compounds, 1.2% hits. FMDV antiviral cell-based qHTS; calls by dose curve; tested in HEK293T cells; further: read-out not given here; nearly all actives have a fitted effect of over 45% in size
Each line names hits and unclear results; the compound was inactive in the other large screens. This is a sample that favours compounds with a hit; in the whole collection about 3.7% have one here. Unless noted, the call rests on the fitted dose curve; in most records, active means well fitted curve in the direction sought with a large enough effect; inconclusive means small, poorly fitted or top-dose-only effect, or another doubt; inactive means no such curve, though single readings can be large; an effect the other way counts as inactive or inconclusive.

C=CCOc1ccc(C2C3=C(CCCC3=O)N(CC(=O)O)C3=C2C(=O)CCC3)cc1OCC	Sm TGR block 45µM
CCCCSc1nnc2n(-c3ccc(OC)cc3)c(=O)c3c4c(sc3n12)COC(C(C)C)C4 (centres undefined)	FMDV antiviral inconclusive (no result: RE007 growth inh)
CC(=O)N1c2ccc(S(=O)(=O)N3CCN(c4ccc(C)cc4C)CC3)cc2CC1C (centres undefined)	FMDV antiviral inconclusive (no result: RE007 growth inh)
Cc1cc(C)cc(NC(=O)CCCN2C(=O)COc3ccc(C)cc32)c1	none (no result: RE007 growth inh)
CC1CCN(CC(=O)c2cccc(C(F)(F)F)c2)CC1	Sm TGR block 35µM
CN1C(=O)CC(c2ccco2)Sc2ccccc21 (centres undefined)	Sm TGR block 39.8µM
COc1ccc(-c2[nH]ncc2CN2CCOc3c(cc(-c4cccc(OC)n4)cc3OC)C2)cc1	none (no result: Sm TGR block, RE007 growth inh, Tb PYK inh)
O=C(COc1ccccc1)NCCSCc1ccco1	Sm TGR block 25µM
COc1cc(C#Cc2c(-c3ccccc3)n(C)c3ccccc23)cc(OC)c1	Sm TGR block 7.9µM
COC(=O)c1ccccc1C(=O)N1CCc2c(cnc(C)c2CNC(=O)c2ccccc2F)C1	none (no result: Sm TGR block, RE007 growth inh, Tb PYK inh)
Cc1cnc(C)c(-c2cc(F)cc3c2OC(CNC(=O)c2cc(Cl)ccc2F)C3)n1 (centres undefined)	none (no result: Sm TGR block, RE007 growth inh, Tb PYK inh)
CN(C)CC(=O)c1c(N)n(Cc2ccccc2)c(=O)n(C)c1=O	none
CN(Cc1ccco1)c1cc(-c2ccc3c(c2)OCO3)ncn1	none (no result: Sm TGR block, RE007 growth inh, Tb PYK inh)
CC(=O)c1ccc(NC(=O)CSc2nnc(-c3ccco3)o2)cc1	none
Cc1ccc(-n2c(-c3ccccc3)n[nH]c2=S)cc1	Tb PYK inh inconclusive
Cc1ccc(C)c(S(=O)(=O)Nc2ccc(O)c(Sc3ncn[nH]3)c2)c1	Sm TGR block 50µM
C(=C1/CCCC2=C1Nc1ncnn1C2c1ccccc1)/c1ccccc1 (centres undefined)	Sm TGR block 0.5µM (no result: RE007 growth inh, Tb PYK inh, FMDV antiviral)
C=CCN(c1ccccc1OC)S(=O)(=O)c1cccc(C(=O)OCC(=O)c2c[nH]c3ccccc23)c1	FMDV antiviral inconclusive
COc1ccc(-c2cc(-c3n[nH]c(=S)n3-c3ccccc3OC)[nH]n2)cc1	none
C(C#CCCCCCCCCC[n+]1ccccc1)#CCCCCCCCCC[n+]1ccccc1	Sm TGR block 39.8µM, RE007 growth inh 7.94µM, FMDV antiviral 17.8µM
COc1ccc2c(C)c(CC(=O)NCCc3ccc(Cl)cc3)c(=O)oc2c1C	none (no result: RE007 growth inh)
Cc1nc2c(OCc3ccc(C#N)cc3)cccn2c1N(C)Cc1cccs1	FMDV antiviral 28µM (no result: Sm TGR block)
CCC(=O)n1nc(-c2ccco2)nc1N	none
Cc1cnc(C)c(-c2cccc3c2OC(CNC(=O)C2(c4ccc(Cl)cc4)CC2)C3)n1 (centres undefined)	none (no result: Sm TGR block, RE007 growth inh, Tb PYK inh)
CCN(CC)/C(Sc1ccccc1)=C(/C(Cl)=C(Cl)Cl)[N+](=O)[O-]	Sm TGR block 56µM
CC(C)C1NC(C(=O)O)Cc2c1[nH]c1ccccc21 (centres undefined)	Sm TGR block inconclusive
CCCCc1c(-c2ccccc2OC)ncn1CCc1ccccc1Cl	FMDV antiviral 35µM (no result: Sm TGR block)
N=C1SCC(=O)N1c1ncc(Cc2cccc(Cl)c2)s1	RE007 growth inh 17.8µM, FMDV antiviral inconclusive
COC(=O)N1C(=O)[C@](CC(C)C)(c2ccccc2)N1C(=O)OC	Sm TGR block 7.94µM, FMDV antiviral 35.5µM
Cc1[nH]n(C)c(=O)c1C(=O)c1c(-c2ccccc2Cl)noc1C	Sm TGR block 45µM, FMDV antiviral inconclusive
Cc1cc2oc(C(=O)Nc3c(C(=O)Nc4ccccc4)oc4ccccc34)cc(=O)c2cc1C	none (no result: RE007 growth inh)
Cc1nnc(SCC(=O)NCc2ccc(N(C)C)cc2)c2nn(-c3ccccc3)c(C)c12	none (no result: RE007 growth inh)
Cc1c2cnn(CC(=O)N3CCN(c4ccccc4)CC3)c(=O)c2c(C)n1Cc1ccc(F)cc1	none (no result: RE007 growth inh)
CN1N=C(C(=O)N2CCOc3ccc(CN4CCCC(C(=O)c5cccnc5)C4)cc3C2)CCC1=O (centres undefined)	none (no result: Sm TGR block, RE007 growth inh, Tb PYK inh)
COc1ccc2c(c1)c1c(c(=O)n(-c3ccc(F)c(Cl)c3)c(=O)n1CC(N)=O)n2C	none (no result: RE007 growth inh)
O=C(NC(=S)Nc1ccccc1)c1csnn1	Sm TGR block 14.1µM (no result: FMDV antiviral)
CCOC(=O)C1CCCN(Cc2cc(OC)c(O)c(OC)c2)C1 (centres undefined)	Sm TGR block 16µM
CCCC(=O)Nc1nnc(S(=O)(=O)N(C)Cc2ccc(Cl)cc2)s1	none (no result: RE007 growth inh)
CC1CCN(S(=O)(=O)c2cccc(C(=O)NCc3ccco3)c2)CC1	none
CN(Cc1ccccc1)C(=O)c1ncn(C)c1C(=O)N(C)Cc1ccccc1	Sm TGR block 20µM
COc1cccc(NC(=O)CSc2ccc(-c3ccco3)nn2)c1	Sm TGR block 39.8µM
O=c1cc(N2CCCCC2)c(-c2ccccc2)nn1Cc1ccc(Cl)cc1Cl	FMDV antiviral inconclusive
COC(=O)c1ccc2nc(NC(=O)C(C)(C)C)sc2c1	FMDV antiviral 14µM
COc1ccc(OC)c(-n2c(-c3cccc(C)c3)n[nH]c2=S)c1	Tb PYK inh 2.5µM
CCc1ccc(C(=O)Nc2nc3ccccc3[nH]2)cc1	FMDV antiviral 5.62µM
CCOc1cc(C2C(C#N)=C(N)OC(C)=C2C(C)=O)c(Br)c(Br)c1OC(C)C (centres undefined)	Sm TGR block inconclusive
O=[N+]([O-])c1cccc2nc3ccccc3c(NCCCn3ccnc3[N+](=O)[O-])c12	FMDV antiviral 14µM (no result: Sm TGR block)
COc1cc(NS(=O)(=O)c2ccc(NC(=S)NC(=O)c3cccs3)cc2)nc(OC)n1	Sm TGR block 22.4µM, RE007 growth inh inconclusive
Cc1c(CBr)[n+](=O)c2c(n1[O-])C(Br)CCC2Br (centres undefined)	Sm TGR block 4µM, Tb PYK inh inconclusive
COc1ccc(-c2nnc(SCC(=O)NCCc3ccc(OC)c(OC)c3)nc2-c2ccc(OC)cc2)cc1	none (no result: RE007 growth inh)
O=C(NNC(=S)NCc1ccco1)c1ccc(S(=O)(=O)N2CCOCC2)cc1	none
Cn1c(SCC(=O)N/N=C/C=C/c2ccco2)nc2ccccc21	Sm TGR block 22µM
COc1ccc(C2Nc3cccc4cccc(c34)N2)cc1Br	Sm TGR block 25µM
COc1ccccc1CNS(=O)(=O)c1cccs1	none
C/C(=N/Nc1ccc(C)cc1)C1(C)N(O)C(C)(C)C(c2ccco2)=[N+]1[O-] (centres undefined)	Sm TGR block 10µM
CN(C)c1nc(C=C(C#N)C#N)c(Cl)n1-c1ccc(F)cc1	Sm TGR block 1.8µM, FMDV antiviral 14µM
Cc1ccnc(NCc2cccc3ccccc23)c1	none
COc1ccc(C2(CNC(=O)/C=C/c3ccco3)CCCC2)cc1OC	Sm TGR block 3.55µM, Tb PYK inh inconclusive
CC/C(=N\Nc1cccc2ccccc12)c1c(O)[nH]c(=O)[nH]c1=O	Sm TGR block 79.4µM, RE007 growth inh inconclusive, FMDV antiviral inconclusive
COc1ccc(OC)c(-n2c(=O)c3ccccc3c3ccccc3c2=O)c1	FMDV antiviral 25µM (no result: RE007 growth inh)
Cc1ccc(-n2ncc3c(NCCc4ccccc4)ncnc32)cc1	none (no result: RE007 growth inh)
CCOCCCNC(=O)C(c1ccc(OC)cc1)N(Cc1cccs1)C(=O)c1ccc(NC(C)=O)cc1 (centres undefined)	none (no result: RE007 growth inh)
COc1cc(OC)cc(-c2c(C#Cc3ccsc3)c3cc(-c4ccc(OC)nc4)ccc3n2C)c1	Sm TGR block 28µM
CN(C)c1nc2cc3c(cc2cc1CN(CC1CCCO1)C(=O)/C=C/c1cccs1)OCO3 (centres undefined)	none (no result: Sm TGR block, RE007 growth inh, Tb PYK inh)
COc1cccc(CNc2cc(C)ccn2)c1O	Sm TGR block 22µM
COc1ccccc1CNC(=O)CSc1nc2nc(C)c(Cc3ccccc3Cl)c(C)n2n1	none (no result: RE007 growth inh)
CCn1c(C)cc(C(=O)CN2C(=O)c3ccccc3S2(=O)=O)c1C	FMDV antiviral inconclusive
CC(C)(C)C#CC(CCc1ccccc1)OS(N)(=O)=O (centres undefined)	Sm TGR block 28µM (no result: RE007 growth inh, Tb PYK inh, FMDV antiviral)
O=C1CCCc2c1cc(C(=O)NC1CCSC1=O)c(=O)n2-c1ccccc1 (centres undefined)	Sm TGR block 35.5µM
CCOc1cc(CN2CCOCC2)cc(C(C)=O)c1	Sm TGR block 44.7µM
